ChEMBL document CHEMBL2218924, “A broad activity screen in support of a chemogenomic map for kinase signalling research and drug discovery” (Biochem J, 2013)

What was measured:
[1] = biological target: Mitogen-activated protein kinase 11 (Homo sapiens) (UniProt Q15759); conditions: at 1 µM
[2] = biological target: T1, Mitogen-activated protein kinase 13 (Homo sapiens) (UniProt O15264); conditions: at 1 µM
T1 sequence (whole entry): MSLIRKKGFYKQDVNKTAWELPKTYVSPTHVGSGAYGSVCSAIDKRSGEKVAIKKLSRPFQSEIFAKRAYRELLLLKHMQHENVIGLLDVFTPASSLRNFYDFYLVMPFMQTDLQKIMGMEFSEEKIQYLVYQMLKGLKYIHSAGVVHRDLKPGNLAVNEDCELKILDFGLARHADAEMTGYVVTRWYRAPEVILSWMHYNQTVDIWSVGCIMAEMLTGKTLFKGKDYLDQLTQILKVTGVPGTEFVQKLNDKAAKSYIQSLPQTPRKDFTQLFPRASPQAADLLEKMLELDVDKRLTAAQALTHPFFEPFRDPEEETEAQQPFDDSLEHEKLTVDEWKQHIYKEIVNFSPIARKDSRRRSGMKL

[3] = biological target: T1, Mitogen-activated protein kinase 13 (Homo sapiens); conditions: at 10 µM
[4] = biological target: T2, Serine/threonine-protein kinase Sgk1 (Homo sapiens) (UniProt O00141); conditions: at 1 µM
T2 sequence (whole entry): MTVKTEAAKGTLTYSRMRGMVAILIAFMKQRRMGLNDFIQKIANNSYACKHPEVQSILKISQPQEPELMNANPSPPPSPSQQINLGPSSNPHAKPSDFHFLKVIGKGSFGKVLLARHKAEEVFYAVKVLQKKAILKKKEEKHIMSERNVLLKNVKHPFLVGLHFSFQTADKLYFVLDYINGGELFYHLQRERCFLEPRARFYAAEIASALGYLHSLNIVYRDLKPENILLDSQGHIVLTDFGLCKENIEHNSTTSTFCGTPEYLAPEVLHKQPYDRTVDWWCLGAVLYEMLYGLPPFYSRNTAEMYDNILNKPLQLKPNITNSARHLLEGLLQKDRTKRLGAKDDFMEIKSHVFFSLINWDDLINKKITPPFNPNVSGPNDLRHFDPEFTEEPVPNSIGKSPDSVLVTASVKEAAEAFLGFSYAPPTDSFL

[5] = biological target: T2, Serine/threonine-protein kinase Sgk1 (Homo sapiens); conditions: at 10 µM
[6] = biological target: T3, Serine/threonine-protein kinase Sgk2 (Homo sapiens) (UniProt Q9HBY8); conditions: at 1 µM
T3 sequence (whole entry): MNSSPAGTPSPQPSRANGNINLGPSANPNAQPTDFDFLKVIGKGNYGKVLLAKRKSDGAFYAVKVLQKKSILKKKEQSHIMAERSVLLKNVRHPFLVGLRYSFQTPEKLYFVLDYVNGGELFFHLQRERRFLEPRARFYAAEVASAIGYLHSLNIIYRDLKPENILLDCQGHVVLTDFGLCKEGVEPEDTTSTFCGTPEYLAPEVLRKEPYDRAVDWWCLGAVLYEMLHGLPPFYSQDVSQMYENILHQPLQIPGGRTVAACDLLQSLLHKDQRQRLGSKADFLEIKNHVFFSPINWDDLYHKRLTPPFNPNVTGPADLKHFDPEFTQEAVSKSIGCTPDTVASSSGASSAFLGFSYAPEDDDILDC

[7] = biological target: T3, Serine/threonine-protein kinase Sgk2 (Homo sapiens); conditions: at 10 µM
[8] = biological target: Mitogen-activated protein kinase 11 (Homo sapiens) (UniProt Q15759); conditions: at 10 µM
[9] = biological target: T4, Serine/threonine-protein kinase Sgk3 (Homo sapiens) (UniProt Q96BR1); conditions: at 10 µM
T4 sequence (whole entry): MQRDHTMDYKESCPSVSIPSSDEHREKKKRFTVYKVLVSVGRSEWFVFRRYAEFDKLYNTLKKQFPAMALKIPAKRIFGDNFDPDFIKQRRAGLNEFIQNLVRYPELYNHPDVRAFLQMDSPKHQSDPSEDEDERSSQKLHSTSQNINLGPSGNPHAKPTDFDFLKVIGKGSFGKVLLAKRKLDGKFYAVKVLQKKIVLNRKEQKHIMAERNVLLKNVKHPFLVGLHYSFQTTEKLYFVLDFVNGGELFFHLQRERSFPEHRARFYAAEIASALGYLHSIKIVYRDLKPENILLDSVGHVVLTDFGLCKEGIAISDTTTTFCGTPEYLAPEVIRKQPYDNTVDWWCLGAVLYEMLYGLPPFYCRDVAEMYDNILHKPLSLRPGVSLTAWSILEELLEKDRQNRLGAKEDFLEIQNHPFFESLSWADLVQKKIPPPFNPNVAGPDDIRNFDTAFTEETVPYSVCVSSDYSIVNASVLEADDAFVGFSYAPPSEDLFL

[10] = biological target: Serine/threonine-protein kinase SIK1 (Homo sapiens) (UniProt P57059); conditions: at 1 µM
Chain of Serine/threonine-protein kinase SIK1 (Homo sapiens) (P57059 whole entry): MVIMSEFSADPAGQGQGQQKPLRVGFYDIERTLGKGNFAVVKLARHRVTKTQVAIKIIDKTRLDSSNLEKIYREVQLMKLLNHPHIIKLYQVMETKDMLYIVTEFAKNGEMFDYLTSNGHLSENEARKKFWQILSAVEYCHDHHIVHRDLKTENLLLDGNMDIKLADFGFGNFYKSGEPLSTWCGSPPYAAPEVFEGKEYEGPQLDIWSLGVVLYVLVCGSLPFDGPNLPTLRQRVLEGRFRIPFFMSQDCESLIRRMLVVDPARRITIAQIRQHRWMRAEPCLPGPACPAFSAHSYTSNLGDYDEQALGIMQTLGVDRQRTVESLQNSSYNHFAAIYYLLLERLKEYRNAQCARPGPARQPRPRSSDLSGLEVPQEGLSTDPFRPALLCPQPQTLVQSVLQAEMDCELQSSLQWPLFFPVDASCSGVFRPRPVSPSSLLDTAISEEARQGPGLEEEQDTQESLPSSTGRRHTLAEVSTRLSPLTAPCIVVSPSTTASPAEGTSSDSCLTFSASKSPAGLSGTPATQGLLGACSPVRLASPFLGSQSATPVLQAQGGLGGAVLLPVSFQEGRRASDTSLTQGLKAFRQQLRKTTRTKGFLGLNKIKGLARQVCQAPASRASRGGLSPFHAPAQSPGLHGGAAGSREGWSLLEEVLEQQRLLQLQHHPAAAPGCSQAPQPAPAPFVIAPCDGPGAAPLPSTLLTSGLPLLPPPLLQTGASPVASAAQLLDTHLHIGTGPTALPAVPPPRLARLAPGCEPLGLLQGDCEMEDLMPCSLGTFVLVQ

Chain of Mitogen-activated protein kinase 11 (Homo sapiens) (Q15759 whole entry): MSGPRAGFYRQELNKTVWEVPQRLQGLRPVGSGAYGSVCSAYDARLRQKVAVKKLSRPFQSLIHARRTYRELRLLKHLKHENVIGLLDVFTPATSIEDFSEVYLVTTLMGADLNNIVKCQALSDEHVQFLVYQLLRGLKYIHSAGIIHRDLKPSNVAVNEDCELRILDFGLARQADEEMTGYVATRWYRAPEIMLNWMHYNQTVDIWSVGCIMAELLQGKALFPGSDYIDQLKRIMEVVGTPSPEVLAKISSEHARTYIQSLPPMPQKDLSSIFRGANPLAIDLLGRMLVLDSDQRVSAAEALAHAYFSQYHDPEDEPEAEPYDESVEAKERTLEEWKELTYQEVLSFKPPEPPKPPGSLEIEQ

| SMILES | residual activity [1] | residual activity [2] | residual activity [3] | residual activity [4] | residual activity [5] | residual activity [6] | residual activity [7] | residual activity [8] | residual activity [9] | residual activity [10] |
| --- | --- | --- | --- | --- | --- | --- | --- | --- | --- | --- |
| CN(C)S(=O)(=O)c1ccc2c(c1)/C(=C/c1cc3c([nH]1)CCCC3)C(=O)N2 | 94% | 97% | 96% | 82% | 96% | 115% | 95% | – | – | – |
| CC(C)(C)n1nc(Cc2cccc3ccccc23)c2c(N)ncnc21 | 64% | 101% | 95% | 100% | 127% | 101% | 78% | 22% | 105% | 72% |
| CCCCc1c(-c2ccc(OC)cc2)[nH]c2nccnc12 | 106% | – | – | 106% | 117% | 90% | 81% | – | 88% | 86% |
| Nc1ncnc2c1c(-c1ccc(Oc3ccccc3)cc1)cn2C1CCCC1 | 87% | 95% | – | 110% | 111% | 98% | 78% | 75% | 86% | 78% |
| COc1ccc(-c2cnc3c(-c4ccsc4)cnn3c2)cc1 | 94% | – | – | 99% | 94% | 97% | 83% | 95% | – | 87% |
| O=c1c(-c2ccc(F)cc2)c(-c2ccncc2)[nH]n1-c1ccc(Cl)cc1 | 23% | – | – | – | 101% | – | – | 5% | – | 141% |
| Nc1nc(Nc2ccc(S(N)(=O)=O)cc2)nn1C(=O)c1c(F)cccc1F | 102% | – | 31% | 124% | 75% | – | 49% | 77% | 79% | 50% |
| COc1cc2nccc(Oc3ccc(NC(=S)NC(=O)c4ccccc4C)cc3)c2cc1OC | 83% | 101% | 87% | – | – | 99% | – | 87% | 79% | 32% |
| COc1cc2ncnc(Nc3cccc(Cl)c3)c2cc1OC | – | 118% | 109% | 89% | 113% | 77% | 70% | 45% | – | 84% |
| CCCCc1c(-c2ccc(O)cc2)[nH]c2nccnc12 | – | 98% | 88% | – | – | 92% | 90% | – | 75% | 69% |
| CCN(CC)CCNC(=O)c1c(C)[nH]c(/C=C2\C(=O)Nc3ccc(Cl)cc32)c1C | – | – | – | 59% | 23% | 60% | 32% | – | 73% | 31% |
| O=c1cc(N2CCOCC2)oc2c(-c3ccccc3)cccc12 | – | 101% | 71% | 75% | – | – | – | – | 74% | – |
| O=C1Nc2ccccc2/C1=C\c1c(Cl)[nH]c2ccccc12 | 99% | – | – | – | – | – | 77% | – | 79% | 120% |
| CCN1/C(=C/C(C)=O)Sc2ccc(OC)cc21 | – | – | – | – | – | – | – | – | 65% | – |
| CC(C)c1nn(-c2c(Cl)cccc2Cl)c2nc(Cc3ccc(OCCO)cc3)[nH]c(=O)c12 | – | – | 59% | 99% | 103% | 97% | 91% | 105% | 81% | 109% |
| O=C(c1cc2cc(O)ccc2[nH]1)c1cc2cc(O)ccc2[nH]1 | – | – | – | 68% | 28% | 62% | 18% | – | 52% | 39% |

| SMILES | residual activity [1] | residual activity [2] | residual activity [3] | residual activity [4] | residual activity [5] | residual activity [6] | residual activity [7] | residual activity [8] | residual activity [9] | residual activity [10] |
| --- | --- | --- | --- | --- | --- | --- | --- | --- | --- | --- |
| COc1ccc2c(c1)c(C1=C(c3c[nH]c4ccccc34)C(=O)NC1=O)cn2CCCN(C)C | – | – | 100% | 107% | 56% | 80% | 41% | – | – | 77% |
| O=C1NC(=O)C(c2cn(CCCO)c3ncccc23)=C1c1cnccn1 | – | 99% | 94% | – | – | – | 92% | – | – | 129% |
| N#C/C(=C\c1ccc(O)c(O)c1)C(=O)NCc1ccccc1 | – | 125% | – | 79% | 32% | 61% | 17% | – | 73% | 88% |
| N#Cc1c(NC(=O)c2cccc3ccccc23)sc2c1CCCC2 | – | – | – | – | – | – | 90% | – | 86% | 136% |
| NCCNc1ncc(C(N)=O)c(Nc2cccc(C(F)(F)F)c2)n1 | – | 114% | 101% | 81% | 129% | 82% | 78% | 104% | 66% | 63% |
| CCOc1nc(NC(=O)Cc2cc(OC)ccc2OC)cc(N)c1C#N | – | – | – | 79% | 100% | – | – | – | – | – |
| O=C(Nc1ccc(Cl)cc1)c1ccccc1NCc1ccncc1 | – | – | – | – | 128% | – | 72% | – | – | – |
| Cn1c2ccccc2c2c3c(c4c5ccccc5n(CCC#N)c4c21)CNC3=O | – | 99% | – | 82% | 40% | 76% | 47% | 100% | – | 9% |
| O=C1C(Cl)=C(N2C(=O)CCC2=O)C(=O)c2ccccc21 | – | 95% | 92% | 90% | 100% | – | 97% | 92% | 82% | 122% |
| Oc1cccc(-c2nc(N3CCOCC3)c3oc4ncccc4c3n2)c1 | – | – | – | – | – | – | 66% | – | – | 91% |
| N#C/C(=C1/Nc2ccccc2S1)c1ccnc(NCCc2cccnc2)n1 | – | 78% | 48% | – | – | – | – | – | – | 146% |
| COc1ccc(COc2ccc(Cc3cnc(N)nc3N)cc2OC)cc1 | – | – | – | – | – | 108% | – | – | – | – |
| c1ccc(-c2cnc(Nc3ccc(OCCN4CCCC4)cc3)s2)cc1 | – | 103% | 103% | – | – | – | – | – | – | 53% |
| O=C(Nc1nc2ccccc2n1CCN1CCOCC1)c1cccc([N+](=O)[O-])c1 | – | 109% | 87% | – | – | 108% | 75% | – | – | 70% |
| Nc1nccc(-c2c(-c3ccc(F)cc3)ncn2C2CCNCC2)n1 | – | – | – | – | – | – | – | – | 75% | 132% |
